# Screens: PubChem BioAssay, several laboratories
# The list is not random: actives were taken first. Their share in the collection is about 0.82%.
# C-LANA FP: inhibitors of KSHV C-LANA binding to DNA, primary screen, biochemical, fluorescence polarization, FAM-LBS DNA, MBP-C-LANA, single point; inhibition, % at 9 µM; 340,000 compounds, 0.078% hits;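 active means highest replicate inhibition at or above 60% at 9 µM, even if other replicates fall short; inactive means all replicates below 60% inhibition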
# Keap1-Nrf2 PPI: Keap1-Nrf2 protein-protein interaction inhibitors, primary screen, biochemical, fluorescence polarization, single point | Kelch-like ECH-associated protein 1 (Homo sapiens), Q14145 | Keap1 Kelch-Nrf2 peptide fluorescence polarization, 1536-well | inhibition, % at 9.4 µM | 340,000 compounds, 0.15% hits; in the data active means inhibition above about 12%;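 further: human Keap1 Kelch domain with fluorescein labeled Nrf2 9mer peptide probe; higher means more block of Keap1 binding to Nrf2 peptide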
# Target sequence (Q14145 whole entry, looked up, the tested form may be a part): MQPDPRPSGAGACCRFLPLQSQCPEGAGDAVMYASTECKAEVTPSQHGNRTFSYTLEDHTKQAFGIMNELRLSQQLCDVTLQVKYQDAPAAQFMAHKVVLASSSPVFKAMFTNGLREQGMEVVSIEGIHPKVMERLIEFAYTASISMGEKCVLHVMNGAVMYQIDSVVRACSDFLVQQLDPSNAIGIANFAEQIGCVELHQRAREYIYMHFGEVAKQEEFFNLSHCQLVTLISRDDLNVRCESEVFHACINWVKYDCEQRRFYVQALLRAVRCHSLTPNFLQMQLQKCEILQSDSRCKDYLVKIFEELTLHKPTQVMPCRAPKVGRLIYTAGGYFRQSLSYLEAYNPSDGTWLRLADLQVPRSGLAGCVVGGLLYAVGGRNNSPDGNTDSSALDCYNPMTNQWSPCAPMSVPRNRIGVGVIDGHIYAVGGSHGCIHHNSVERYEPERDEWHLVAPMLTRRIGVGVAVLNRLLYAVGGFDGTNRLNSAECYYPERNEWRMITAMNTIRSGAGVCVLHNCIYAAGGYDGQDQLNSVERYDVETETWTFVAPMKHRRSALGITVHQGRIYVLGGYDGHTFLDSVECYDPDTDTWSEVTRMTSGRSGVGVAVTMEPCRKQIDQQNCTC
# cardiac RTF act: cardiac RTF calcium sensitivity activators, primary screen, biochemical, IANBD-TnC fluorescence, EC20 calcium. activation, % at 7.2 µM. IANBD-labeled TnC RTF fluorescence at EC20 calcium; 0% EC20 calcium, 100% full calcium. AID 493008, 2010. 340,000 compounds, 0.24% hits;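 active means activation above the mean over all tested compounds plus 3 SD, cut at about 30% in these data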;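 further: rise in fluorescence read as greater calcium sensitivity of cardiac thin filaments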
# E coli Lon inh: inhibitors of E. coli Lon protease, primary screen, biochemical, fluorescence polarization; P0A9M0; purified E. coli Lon protease; inhibition, % at 7.94 µM; 360,000 compounds, 0.42% hits; AID 602123, 2011; in the data active means inhibition above about 13%, passing the limit was not always enough
# RTF Ca sens inh: cardiac RTF calcium sensitivity inhibitors, primary screen, biochemical, IANBD-TnC fluorescence, EC70 calcium; Troponin I, cardiac muscle (Homo sapiens) + Troponin T, cardiac muscle (Homo sapiens) + …; IANBD-labeled cardiac RTF, Ca2+ fluorescence; inhibition, % at 7.15 µM; 340,000 compounds, 0.12% hits; AID 493244, 2011;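 active means inhibition above the mean inhibition of all tested compounds plus 3 SD, cut at about 17% in these data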;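 further: assay run at fixed EC70 calcium of 1.6 mM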
# E coli Lon conf: E. coli Lon protease inhibitor retest, confirmation, biochemical, fluorescence polarization | shares compounds with E coli Lon inh | purified E. coli Lon | inhibition, % at 7.94 µM | 1,400 compounds, 31% hits | AID 602230, 2012; in the data active means inhibition above about 16%
# Numbers stand for hits; n = inactive; x = not tested or not shown; + = active, no number.
SMILES,C-LANA FP,Keap1-Nrf2 PPI,cardiac RTF act,E coli Lon inh,RTF Ca sens inh,E coli Lon conf
O=C(COC(=O)c1ccccc1C(=O)N1CCN(c2ccccc2)CC1)Nc1ccccc1,n,n,n,n,n,x
COc1cccc(N2CCN(c3ccc4nnc(CCC(=O)Nc5ccc(OC)c(OC)c5)n4n3)CC2)c1,n,n,n,n,n,x
COc1ccc2oc(=Nc3ccccc3)c(-c3nc4ccccc4[nH]3)cc2c1,n,n,n,n,n,x
F[B-](F)(F)c1cnc2ccccc2c1,n,n,n,n,n,x
C[C@H](CO)N1C[C@H](C)[C@H](CN(C)Cc2ccccc2)Oc2ncc(Br)cc2C1=O,x,x,x,n,x,x
COc1ccc(C(=O)OCC(=O)c2ccc[nH]2)cc1,n,n,n,n,n,x
N#Cc1ccc(-c2nc3ccc(Br)cn3c2Cc2ccccc2)cc1,x,x,x,n,x,x
Cc1cnc(C(=O)OCC(=O)NCc2cccc(Cl)c2)cn1,n,n,n,n,n,x
COc1ccc(OC)c(S(=O)(=O)n2ccc(C)n2)c1,n,n,n,n,n,x
O=C(CN(C(=O)c1csnn1)c1ccc2c(c1)OCCO2)NCc1ccccc1,n,n,n,n,n,x
O=S(=O)(c1ccccc1)N1CCN(Cc2ccccc2)c2ccccc21,n,n,n,34.1,n,n
COc1ccccc1-n1c(SCC(=O)NC2CCS(=O)(=O)C2)nc2ccccc2c1=O (stereo not given),n,n,n,19,n,n
Nc1nc(Cl)cc(Oc2ccc([N+](=O)[O-])cc2)n1,n,n,n,16.3,n,20.2
Cc1ccc(-c2nnn(CC(=O)N(CC3CCCO3)C(C(=O)NC3CCCCC3)c3ccc(F)cc3)n2)o1 (stereo not given),n,n,n,n,n,x
COc1cccc(C2=CC(=O)CC(C)(C)C2=O)c1,x,x,x,12,x,n
O=C(c1c(O)c2ccccc2oc1=O)C1CCC1,n,n,n,n,n,x
O=C(O)c1ccc(N2C(=O)CSC2=S)cc1,n,n,n,n,n,x
Cc1cc(C)c2nc(N(CCN(C)C)C(=O)c3ccc4ccccc4c3)sc2c1,n,n,n,20,n,n
CCC(C)N(C(=O)CSc1nnc2ccccn12)C1CCS(=O)(=O)C1 (stereo not given),n,n,n,n,n,x
C=Cc1ccc(C2=CC(=O)C[C@H](c3ccc(OC)cc3)C2)cc1,n,n,n,n,n,x
O=C1C(=Cc2cccn2-c2ccc(O)cc2)C(=O)c2ccccc21,n,n,n,n,n,x
O=C(CSCc1nc2c(nnn2Cc2ccc(F)cc2)c(=O)[nH]1)Nc1cccc(C(F)(F)F)c1,n,n,n,16,n,n
Cc1ccc(S(=O)(=O)c2cc(Nc3ccccc3)ccc2O)cc1,n,n,n,n,n,x
Cn1cccc1C1Nc2ccccc2NC2=C1C(=O)CC(C)(C)C2 (stereo not given),n,n,n,39.4,n,n
CC(=O)c1ccc2noc(-c3ccc(F)cc3)c2c1,n,n,n,16,n,58
SMILES,C-LANA FP,Keap1-Nrf2 PPI,cardiac RTF act,E coli Lon inh,RTF Ca sens inh,E coli Lon conf
COc1cccc(NC(=O)COC(=O)c2ccccc2C(=O)N2CCN(c3ccccc3)CC2)c1,n,n,n,16,n,n
Cc1noc(C)c1-c1ccc(C(=O)NCc2ccc(Cl)cc2)c2occc12,x,x,x,n,x,x
CC/C=C(\NC(C)=O)c1ccccc1,n,n,n,n,n,x
O=C(NCCc1ccccc1F)N[C@@H](Cc1ccccc1)C(=O)O,n,n,n,n,n,x
CCN1CCN(C(=O)NC2CCCCC2)CC1,n,n,n,45.1,n,n
CCCCC1=CC2=C(c3ccco3)C(=O)C(C)(OC(=O)c3ccc(OC)cc3)C(=O)C2=CN1CCCN(CC)CC (stereo not given),n,n,n,n,n,x
COc1ccc(C2=CC(c3ccc(F)cc3)n3nnnc3N2)cc1 (stereo not given),n,n,n,37.9,n,n
COc1ccc(NC(=O)Nc2sc(NS(=O)(=O)c3ccccc3)nc2C)cc1,n,n,n,14.4,n,n
Nc1ccc2nc3c(=O)n(CCc4ccccc4)c(=O)[nH]c3nc2c1,x,x,x,190.6,x,132.3
N#CC(CCc1ccc([N+](=O)[O-])cc1)(CCc1ccc([N+](=O)[O-])cc1)C(N)=O,n,n,n,51.5,n,30.9
CCCCC1=CC2=C(c3ccco3)C(=O)C(C)(OC(=O)c3ccc(OC)cc3)C(=O)C2=CN1C1CC1 (stereo not given),n,n,n,55.8,n,n
C/C(N)=C(/C#N)C(=O)COC(=O)C1CCN(S(=O)(=O)c2cccs2)CC1,n,n,n,n,n,x
Cc1ccccc1OCCC(=O)OCC(=O)NNC(=O)c1cccs1,n,n,n,n,n,x
Cc1ccc2c(c1)CCCN2CC(=O)N(C)c1c(N)n(Cc2ccccc2)c(=O)[nH]c1=O,n,n,37.7,146.1,n,n
O=C1C(=Cc2cccn2-c2ccccc2)C(=O)c2ccccc21,n,n,n,61.5,n,38.8
CCOC(=O)C1=C(C)NC(=S)N(C(C)=O)C1c1ccccc1 (stereo not given),n,n,n,17.2,n,n
CSc1ncccc1C(=O)N1CCN(S(=O)(=O)c2ccc(C)cc2)CC1,n,n,n,16.6,n,n
CCCCc1ccc(NS(=O)(=O)c2cccc(C(=O)N3CCNC(=O)C3)c2)cc1,n,n,n,n,n,x
CC(=O)N1CCN(C2=Nc3cccc4cccc2c34)CC1,n,n,n,18.0,n,22.6
O=c1[nH]c2cc3ccccc3cc2nc1C(F)(F)F,n,n,n,26,n,37
Cc1cc(=O)[nH]c2ccc(S(=O)(=O)NC3CCCCC3)cc12,n,n,n,n,n,x
COc1cc(COCC(O)CN2CCN(CCN3C(=O)c4cccc5cccc(c45)C3=O)CC2)cc(OC)c1OC (stereo not given),n,n,n,18,n,17
Cc1c2ccccc2nc2c(F)c(N(C)C)c(F)c(F)c12,n,n,n,116.8,n,+
O=C(CCC1CCCC1)N1CCN(S(=O)(=O)c2ccc(Br)cc2)CC1,n,n,n,19.4,n,n
O=C1C(Br)=Cc2cccc3cccc1c23,n,n,n,67.7,n,56.6
Cc1cc(/C=N/NC(N)=S)c(O)c(/C=N/NC(N)=S)c1,n,n,166.4,+,n,189.3
CCOc1cc(C(c2c(O)nc(SC)[nH]c2=O)c2c(O)nc(SC)[nH]c2=O)ccc1O,x,x,x,49,x,41
